Measurements: PubChem BioAssay (NCATS)
Inconclusive results are not listed. The source made the active and inactive calls. The call rests on the fitted dose curve.

Columns and labels:
[1] = Primary qHTS for inhibitors of SARS-S pseudo-typed particle cell entry (AID 1479145); settings: outcome: dose series up to 57.1 µM unless noted; further: nearly all actives have a fitted effect of over 45% in size; on activity change, negative = inhibition: on the % scale 0 is the no-effect control and ±100 the full control effect
[2] = Primary qHTS for Huh7 cytotoxicity: counterscreen for inhibitors of MERS-S pseudotyped particle cell entry (AID 1479147); settings: outcome: dose series up to 57.1 µM unless noted; on activity change, negative = cytotoxicity: on the % scale 0 is the no-effect control and ±100 the full control effect
[3] = Primary qHTS for inhibitors of MERS-S pseudo-typed particle cell entry (AID 1479149); settings: outcome: dose series up to 57.1 µM unless noted; further: nearly all actives have a fitted effect of over 60% in size
[4] = Primary qHTS for Vero E6 cytotoxicity: counterscreen for inhibitors of SARS-S pseudo-typed particle cell entry (AID 1479150); settings: outcome: dose series up to 57.1 µM unless noted; on activity change, negative = cytotoxicity: on the % scale 0 is the no-effect control and ±100 the full control effect
[5] = Cytotoxicity counterscreen for inhibitors of SARS-CoV-2 cell entry (AID 1645845); settings: outcome: dose series up to 57.1 µM unless noted; further: nearly all actives have a fitted effect of over 50% in size; on activity change, negative = cytotoxicity: on the % scale 0 is the no-effect control and ±100 the full control effect
Procedure, shortened: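 HEK293-ACE2 cells (Expi293F stably expressing human ACE2) seeded overnight, then compound for 1 h plus 48 h at 37C. Viability as ATP content by luminescence; normalized to wells with cells and media-only wells.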

[6] = Primary qHTS to identify inhibitors of SARS-CoV-2 cell entry (AID 1645846); settings: SARS-CoV-2 pseudovirus cell entry assay, luminescence; further: nearly all actives have a fitted effect of over 45% in size
Procedure, shortened: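 Entry measured by luciferase signal 48 h after adding SARS-CoV-2-S pseudotyped MLV particles to HEK293-ACE2 cells preincubated 1 h with compounds. Normalisation: bald particles and spike particles.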

[7] = VSVG counterscreen qHTS to identify inhibitors of SARS-CoV-2 cell entry (AID 1645847); further: potency means the concentration at half of the fitted maximal effect; nearly all actives have a fitted effect of over 65% in size
Procedure, shortened: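 Luminescence read after 48 h infection at 37 C with VSV-G-pseudotyped MLV particles, following 1 h compound exposure of Expi293F cells stably expressing human ACE2; scaled between bald particle and VSV-G particle wells.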

[8] = activity change, negative = inhibition: at 57.1 µM (top of the series) unless noted, outcome: at 57.1 µM (top of the series) unless noted

CN(C)C=Nc1c(I)cc(I)c(CCC(=O)O)c1I
-33.1%: activity change, negative = inhibition [6, 8]
inactive: Potency [1] | Potency [2] | Potency [3] | Potency [4] | Potency [5]

NC(N)=NCCC[C@@H](N)C(=O)N[C@@H](CCCN=C(N)N)C(=O)N1CCC[C@H]1C(=O)N1C[C@H](O)C[C@H]1C(=O)NCC(=O)N[C@@H](Cc1cccs1)C(=O)N[C@@H](CO)C(=O)N1Cc2ccccc2C[C@@H]1C(=O)N1[C@H](C(=O)N[C@@H](CCCN=C(N)N)C(=O)O)C[C@@H]2CCCC[C@@H]21
inactive: Potency [1] | Potency [2] | Potency [3] | Potency [4] | Potency [5] | Potency [6, 8]

CCNC(=O)CCC/C=C\C[C@@H]1[C@@H](/C=C/[C@@H](O)CCc2ccccc2)[C@H](O)C[C@@H]1O
inactive: Potency [1] | Potency [2] | Potency [3] | Potency [4] | Potency [5]
-19.7%: activity change, negative = inhibition [6, 8]

CCC(Oc1ccccc1)C(=O)N[C@@H]1C(=O)N2[C@@H]1SC(C)(C)[C@@H]2C(=O)O (some centres undefined)
inactive: Potency [1] | Potency [2] | Potency [3] | Potency [4] | Potency [5]
-26.6% [at 114 µM]: activity change, negative = inhibition [6, 8]

CCCCCCCCCCCCCCCC(=O)OCC=C(C)C=CC=C(C)C=CC1=C(C)CCCC1(C)C
inactive: Potency [1] | Potency [2] | Potency [3] | Potency [4] | Potency [5]
-0.93%: activity change, negative = inhibition [6, 8]

CC12C=CC(=O)NC1CCC1C2CCC2(C)C(C(=O)Nc3cc(C(F)(F)F)ccc3C(F)(F)F)CCC12 (centres undefined)
-8.68%: activity change, negative = inhibition [6, 8]
inactive: Potency [1] | Potency [2] | Potency [3] | Potency [4] | Potency [5]

C/C=C(/C)C(=O)O[C@H]1C(C)=CC23C(=O)C(C=C(CO)[C@@H](O)[C@]12O)[C@H]1[C@@H](C[C@H]3C)C1(C)C (some centres undefined)
inactive: Potency [1] | Potency [2] | Potency [3] | Potency [4] | Potency [5] | Potency [6, 8]

CC(O)C(CO)NC(=O)C1CSSCC(NC(=O)C(N)Cc2ccccc2)C(=O)NC(Cc2ccccc2)C(=O)NC(Cc2c[nH]c3ccccc23)C(=O)NC(CCCCN)C(=O)NC(C(C)O)C(=O)N1 (centres undefined)
-15.6% [at 27.1 µM]: activity change, negative = inhibition [6, 8]
inactive: Potency [1] | Potency [2] | Potency [3] | Potency [4] | Potency [5]

CO/N=C(\C(=O)N[C@@H]1C(=O)N2C(C(=O)O)=C(Cn3ccc(=N)n3CCO)CS[C@H]12)c1csc(N)n1
inactive: Potency [1] | Potency [2] | Potency [3] | Potency [4] | Potency [5]
-19.1%: activity change, negative = inhibition [6, 8]

CC(C)C[C@H](NC(=O)[C@@H](COC(C)(C)C)NC(=O)[C@H](Cc1ccc(O)cc1)NC(=O)[C@H](CO)NC(=O)[C@H](Cc1c[nH]c2ccccc12)NC(=O)[C@H](Cc1cnc[nH]1)NC(=O)[C@@H]1CCC(=O)N1)C(=O)N[C@@H](CCCN=C(N)N)C(=O)N1CCC[C@H]1C(=O)NNC(N)=O
inactive: Potency [1] | Potency [2] | Potency [3] | Potency [4] | Potency [5]
-11.8% [at 27.1 µM]: activity change, negative = inhibition [6, 8]

C[C@@H](O)[C@H]1C(=O)N2C(C(=O)[O-])=C(SC3Cn4cnc[n+]4C3)[C@H](C)[C@H]12 (some centres undefined)
-12.2% [at 11.3 µM]: activity change, negative = inhibition [6, 8]
inactive: activity change, negative = inhibition [1] -18.9% [at 11.4 µM] | outcome [2] inactive [at 11.4 µM] | activity change, negative = inhibition [3] -3.17% [at 11.4 µM] | activity change, negative = cytotoxicity [4] 4.16% [at 11.4 µM] | outcome [5] inactive [at 11.3 µM]

Nc1nc(CC(=O)Nc2ccc(CCNC[C@H](O)c3ccccc3)cc2)cs1
inactive: Potency [1] | Potency [2] | Potency [3] | Potency [4] | Potency [5]
-24.2%: activity change, negative = inhibition [6, 8]

Cc1ncc(C[n+]2csc(CCOP(=O)(O)OP(=O)(O)O)c2C)c(N)n1
inactive: outcome [1] inactive [at 0.573 µM] | outcome [2] inactive [at 0.573 µM] | outcome [3] inactive [at 0.573 µM] | activity change, negative = cytotoxicity [4] -14.9% [at 0.573 µM] | activity change, negative = cytotoxicity [5] 3.84% [at 0.702 µM]
-1.65% [at 0.702 µM]: activity change, negative = inhibition [6, 8]

CN[C@H]1C(=O)N[C@@H]2Cc3ccc(cc3)Oc3cc4cc(c3O[C@@H]3O[C@H](C(=O)O)[C@@H](O)[C@H](O)[C@H]3NC(=O)CCCCCCCCC(C)C)Oc3ccc(cc3Cl)[C@@H](O)[C@@H]3NC(=O)[C@H](NC(=O)[C@@H]4NC(=O)[C@@H](NC2=O)c2cc(cc(O)c2Cl)Oc2cc1ccc2O)c1ccc(O)c(c1)-c1c(O[C@H]2O[C@H](CO)[C@@H](O)[C@H](O)[C@@H]2O)cc(O)cc1[C@@H](C(=O)NCCCN(C)C)NC3=O
0.0393% [at 27.1 µM]: activity change, negative = inhibition [6, 8]
inactive: Potency [1] | Potency [2] | Potency [3] | Potency [4] | Potency [5]

CCCCCCCCCCCCCCCC(=O)OCC(=O)[C@@]1(O)[C@H](C)C[C@H]2[C@@H]3CCC4=CC(=O)C=C[C@]4(C)[C@@]3(F)[C@@H](O)C[C@@]21C
3.26%: activity change, negative = inhibition [6, 8]
inactive: Potency [1] | Potency [2] | Potency [3] | Potency [4] | Potency [5]

C=C1C[C@@H]2CC[C@@]34C[C@H]5O[C@H]6[C@@H](O3)[C@H]3O[C@H](CC[C@@H]3O[C@H]6[C@H]5O4)CC(=O)C[C@@H]3[C@@H](OC)[C@@H](C[C@H](O)CN)O[C@H]3C[C@H]3O[C@@H](CC[C@@H]1O2)C[C@@H](C)C3=C
-91.9%: activity change, negative = inhibition ([6]; at 11.3 µM (top of the series))
inactive: Potency [1] | Potency [2] | Potency [3] | Potency [4] | Potency [5]
active: Potency [7] 111 nM
-84.4%: activity change, negative = inhibition ([6]; at 57.1 µM (top of the series))

CNCC(O)c1ccc(OC(=O)C(C)(C)C)c(OC(=O)C(C)(C)C)c1 (centres undefined)
inactive: Potency [1] | Potency [2] | Potency [3] | Potency [4] | Potency [5]
-25.4%: activity change, negative = inhibition [6, 8]
